# Source: PubChem (several laboratories)
# MEX-5 binding: C. elegans MEX-5 TCR-2 RNA binding activity. AID 1832. Q9XUB2. MEX-5/FITC-TCR2 RNA binding, fluorescence polarization; active compounds read low. 0.38% of 300,000 active. activity score (negative = inhibition of binding), % at 10 µM;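 active = inhibition past about -25% in most replicates, and total fluorescence under double the plate's negative control median, limit read from the data; inconclusive = replicates evenly split on the limit, or fluorescence at least double controls; inactive = too little inhibition in most replicates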;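 also: 0% = DMSO and -100% = 5 µM competing unlabeled TCR2 RNA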
# BCLXL inh: blocks human Bcl-xL binding to Bim BH3 peptide; 0.7% of 320,000 active; Q07817; GST-Bcl-xL / FITC-Bim BH3 peptide fluorescence polarization; inhibition, % at 10.9 µM;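 active = inhibition above the mean of all tested compounds plus 3 SD, cutoff set per campaign, cut at about 30% in these data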;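 also: 0% = DMSO wells and 100% = unlabeled Bim-BH3 peptide competitor; inhibitors lower millipolarization by displacing the labeled peptide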
# Target sequence (Q07817 whole entry, looked up): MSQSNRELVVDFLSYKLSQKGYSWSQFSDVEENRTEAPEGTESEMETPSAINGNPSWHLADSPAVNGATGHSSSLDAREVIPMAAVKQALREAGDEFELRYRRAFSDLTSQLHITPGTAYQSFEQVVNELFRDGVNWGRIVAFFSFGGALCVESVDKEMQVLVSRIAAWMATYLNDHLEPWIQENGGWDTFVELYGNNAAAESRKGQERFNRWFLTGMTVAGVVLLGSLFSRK
# MCL1 BIM primary: inhibitors of human MCL1 binding to BIM-BH3 peptide; GST-MCL1 / FITC-Bim-BH3 fluorescence polarization; inhibition, % at 10.9 µM; 0.68% of 320,000 active; Q07820;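 active = inhibition above the mean inhibition of all tested compounds plus 3 SD, set per campaign, cut at about 40% in these data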;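 also: 0% = DMSO wells and 100% = unlabeled Bim-BH3 peptide control; higher means more loss of mP so more displacement of Bim peptide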
# Target sequence (Q07820 whole entry, looked up): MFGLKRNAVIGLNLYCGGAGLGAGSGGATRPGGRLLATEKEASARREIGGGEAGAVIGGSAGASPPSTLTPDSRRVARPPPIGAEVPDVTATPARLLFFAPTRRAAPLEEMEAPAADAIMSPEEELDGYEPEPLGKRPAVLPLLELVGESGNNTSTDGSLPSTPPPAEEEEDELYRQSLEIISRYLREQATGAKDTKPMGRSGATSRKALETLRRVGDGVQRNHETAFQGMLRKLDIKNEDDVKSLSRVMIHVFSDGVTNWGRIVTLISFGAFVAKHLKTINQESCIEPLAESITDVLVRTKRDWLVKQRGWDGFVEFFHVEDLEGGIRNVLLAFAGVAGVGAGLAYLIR
# EBV gp42 block: inhibitors of Epstein-Barr virus glycoprotein 42; Q1HVG2; 0.42% of 220,000 active; inhibition, % (tested at 21.74 µM); Fluorescence polarization binding assay, mP read-out; in the data active = inhibition above about 50%
# GLD-1 RNA inh: GLD-1-TGE RNA interaction inhibition (C. elegans) | inhibition, % at 5.96 µM | purified GLD-1 + fluorescein TGE RNA, fluorescence polarization | 0.44% of 320,000 active;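 active = percent inhibition above a per-plate cutoff, the plate mean of test compounds plus 3 SD, cut at about 30% in these data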;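 also: 0% = DMSO wells with GLD-1 and probe and 100% = wells lacking GLD-1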
# The depositor's hits bear a star; ? = inconclusive; . = no result given. An excerpt weighted towards active compounds, which were near 1.3% of everything screened.
SMILES,MEX-5 binding,BCLXL inh,MCL1 BIM primary,EBV gp42 block,GLD-1 RNA inh
COC(=O)c1cnc(SCc2ccc([N+](=O)[O-])cc2)n1C,0,-2,5,-17,5
COc1cc(/C=C/C(=O)N2CCCC2)cc(OC)c1OC,1,7,4,-4,8
CCC12CCCN3CCc4c(n(c5ccccc45)C(O)(C(=O)OC)C1)C32 (stereo unspecified),-13,31*,27,-2,19
COc1cc(C2Nc3cccc4cccc(c34)N2)ccc1OC(C)=O,-1,39*,45*,-9,10
CCc1nn(C)c2c(=O)c(=O)c2n(C)[nH]1,-18,33*,38,23,24
Cc1c(C(=O)NCCSCc2c(F)cccc2Cl)cnn1-c1ccc(Cl)cc1,-4,0,2,52*,2
Cc1nc2ccccn2c1C(=O)NNC(=O)Nc1cccc(C(F)(F)F)c1,-2,-9,-5,.,0
CCCN1CCC(NC(=O)CC2C(=O)NCCN2Cc2ccccc2C)CC1 (stereo unspecified),-2,15,19,.,7
CC(C)N1CCc2c(sc(N)c2C#N)C1,?,47*,43*,-20,-75
CN1CCN(C2=C(Cl)C(=O)N(C3CCCCC3)C2=O)CC1,-2,24,29,-7,18
COc1cc(/C=C2/N=C(c3ccccc3)OC2=O)c(F)cc1OCc1ccccc1,-60*,6,30,.,-1
CN1CCc2c(sc(N)c2C(=O)O)C1,-9,31*,29,9,13
Cc1ccc(C(=O)NN2C(=O)/C(=C/c3cn(C)c4ccccc34)SC2=S)cc1,.,-44,-94,130*,-80
CN(Cc1ccccc1)C(=O)[C@H]1CCC(=O)N1Cc1ccco1,2,.,.,-6,.
CCN(C[C@H]1N[C@@](Cc2ccccc2)(C(=O)OC)[C@H]2C(=O)N(C)C(=O)[C@@H]12)C(=O)COc1ccccc1,.,.,.,.,0
Cc1c(NC(=O)Nc2cccc(F)c2)c(=O)n(-c2ccccc2)n1C,-1,8,3,.,121*
CCN(CC)CCN1CCn2c3c(c4cc(C)ccc42)CCCC31 (stereo unspecified),-13,36*,46*,1,10
O=C(Nc1ccc2cn[nH]c2c1)c1c(Cl)cccc1Cl,0,5,-6,4,1
CCN1C(=O)/C(=C2/C=Cc3cc(C)ccc3N2CC)N(C)C1=S,-2,-6,9,-18,-2
O=C(Nc1ccccc1)c1nn(-c2ccccc2)c(=O)cc1C(F)(F)F,-30*,4,4,18,-1
N#Cc1c(-c2ccccc2)cc(-c2cccs2)nc1SCC(=O)O,3,10,10,.,-1
Cc1ccc2nc3c(cc(C(=O)NCC4CCCO4)c(=N)n3CCCOC(C)C)c(=O)n2c1 (stereo unspecified),.,6,1,-19,7
C/C(=C\c1ccccc1F)C1Nc2cccc3cccc(c23)N1,.,31*,39,.,21
CCOC(=O)C(=O)N1CCC(C(=O)OC)CC1,3,6,6,-5,-2
Cc1cc(NCCCCO)n2c(nc3ccccc32)c1C#N,1,5,0,-24,0
SMILES,MEX-5 binding,BCLXL inh,MCL1 BIM primary,EBV gp42 block,GLD-1 RNA inh
O=C(Nc1oc2ccc(Cl)cc2c(=O)c1-c1ccc(F)cc1)c1ccco1,2,6,4,.,-1
OCCOc1ccc(C2=NCCO2)cc1,-50*,-2,7,3,1
CCCCc1ccc(C2C(C#N)=C(N)SC(N)=C2C#N)s1,.,-47,-73,-69,-83
COc1ccc2[nH]cc(CCNC(=O)c3ccc4ccccc4n3)c2c1,0,1,2,.,7
COc1cccc(CCNc2ccc(N3C(=O)CC(C)C3=O)cc2[N+](=O)[O-])c1 (stereo unspecified),1,7,12,-4,0
CC(C)CC(C(=O)Nc1ccccc1)N1C(=O)C2C3C=CC(C3)C2C1=O (stereo unspecified),0,-1,4,-4,8
NS(=O)(=O)c1ccc(NC(=O)c2cccc(Cl)c2)cc1,0,7,-7,0,7
CC(=O)c1cc(NC(=O)c2cccc(C(F)(F)F)c2)c(=O)oc1/C=C/N(C)C,-36*,-44,-85,-164,-72
CCCSCCCNC(=O)CC1Oc2ccccc2NC1=O (stereo unspecified),-1,2,-1,68*,-2
CCOC(=O)c1c(C)[nH]c(O)c1C=Nc1ccc(Cl)cc1,-6,7,-5,-18,5
CC(C)C(C(=O)Nc1nccs1)c1ccccc1 (stereo unspecified),-1,5,4,4,2
Cc1cc(C)c(C#N)c(SCC(=O)N2CCCCC2)n1,-1,1,-10,119*,-1
CCCN(CC(=O)Nc1ccc(Cl)cc1Cl)C(=O)/C=C/c1cc(OC)ccc1OC,.,0,-6,-30,9
NS(=O)(=O)c1ccc(N/N=C/c2ccc(O)c(O)c2O)c([N+](=O)[O-])c1,.,.,.,97*,.
COc1ccc2c(c1)CC/C(=C/c1ccncc1)C2=O,0,5,-2,2,-4
CC(C)Cc1nnc(NC(=O)CCC(=O)N2CCC(C)CC2)s1,0,7,-3,.,3
CCCCn1c(-c2ccccc2C)nc2cc3[nH]c(=O)c(C(C)C)nc3cc21,0,30*,32,.,7
COc1ccc(C(=O)NC(=S)Nc2cccnc2)cc1Cl,-2,12,15,.,52*
COc1cc(N=Nc2c(O)c3ccccc3[nH]c2=O)c(OC)cc1N=Nc1ccccc1,0,12,15,-2,-2
O=C(C1=C(O)C(=O)N(c2ncccn2)C1c1cccc(Cl)c1)c1ccco1 (stereo unspecified),-2,9,2,3,7
O=C(N/N=C\c1cc([N+](=O)[O-])ccc1N1CCCC1)c1ccccn1,-27*,1,1,-11,-7
CN(C)S(=O)(=O)c1cc(NC(=O)CN2CCCc3ccccc32)ccc1Cl,-1,-6,-15,6,-105
COc1cc(N2CCCC2)c(OC)cc1/C=C(/C#N)c1ccc(F)cc1,-2,-50,-59,139*,-42
CC(C)NC(=O)N(C)C[C@H]1Oc2ccc(NC(=O)C3CC3)cc2C(=O)N([C@H](C)CO)C[C@@H]1C,.,.,.,.,15
O=C(NCc1ccc2[nH]c3c(c2c1)CCCC3)c1ccc(S(=O)(=O)N2CCOCC2)cc1,2,3,-4,7,5
CNC(=O)/C(C#N)=C/c1c(N(Cc2ccccc2)Cc2ccccc2)nc2c(C)cccn2c1=O,1,154*,0,-26,5
N#C/C(=C/c1ccc(N2CCCCC2)cc1)c1cccc(F)c1,0,-8,-18,-16,-12
